Results filed as inconclusive are left out. A call without a number means that no potency is given here. Active and inactive are the calls of the source. Calls follow the shape of the dose curve; as a rule, active = well fitted inhibition curve with a large enough effect; inconclusive = small, poorly fitted or top-dose-only effect; inactive = flat fitted curve, though single readings scatter.
What follows are compounds tested on Zika virus NS2B-NS3 protease (assay: Primary screen GU AMC qHTS for Zika virus inhibitors (AID 1347154; also: nearly all actives have a fitted effect of over 70% in size)). Details: Zika NS2B-NS3 unlinked protease, AMC fluorogenic substrate; series mostly up to 54.1 µM.
Method in brief: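 Fluorogenic AMC-substrate cleavage by noncovalent NS2B-NS3 protease complex (25 nM, pH 8.0 Tris buffer with Tween 20) followed for 15 minutes at room temperature (~20% conversion). Percent inhibition from ex340/em450 signal change, fitted by 4-parameter Hill equation.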

| SMILES | Potency |
| --- | --- |
| c1ccc2nc(N3CCNCC3)ccc2c1 | inactive |
| CC1COC2(c3ccccc3Cl)c3cc(Cl)ccc3NC(=O)CN12 (stereo not drawn) | inactive |
| COc1cc(CC#N)cc(OC)c1OC | inactive |
| CN1[C@@H]2CC[C@H]1CC(OC(=O)c1cc(Cl)cc(Cl)c1)C2 (stereo partly drawn) | inactive |
| C[C@]12CC[C@H]3[C@@H](CCC4=CC(=O)CC[C@@H]43)[C@@H]1CC[C@@H]2O | inactive |
| c1ccc2c(c1)Sc1ccccc1N2CC1CN2CCC1CC2 (stereo not drawn) | inactive |
| Cc1ncc2n1-c1ccc(Cl)cc1C(c1ccccc1F)=NC2 | inactive |
| CN1C[C@@H](NS(=O)(=O)N(C)C)C[C@@H]2c3cccc4c3c(cn4C)C[C@H]21 | inactive |
| Cc1nc2ccccc2c(=O)n1-c1ccccc1Cl | inactive |
| ClC1=C(Cl)C2(Cl)C(CBr)CC1(Cl)C2(Cl)Cl (stereo not drawn) | inactive |
| O=C(O)Cc1ccccc1 | inactive |
| OC(O)C(Cl)(Cl)Cl | inactive |
| NC1(c2ccccc2)CCCCC1 | inactive |
| NCc1cccnc1 | inactive |
| CCC(=O)OC1(c2ccccc2)CCN(C)CC1 | inactive |
| CCOP(=S)(OCC)O/N=C(\C#N)c1ccccc1 | inactive |
| CC(C)(C)OC(=O)c1ncn2c1[C@@H]1CCCN1C(=O)c1c(Br)cccc1-2 | inactive |
| CCN(CC)Cc1nccn1-c1ccc([N+](=O)[O-])cc1C(=O)c1ccccc1Cl | inactive |
| CCN(CC)CCOC(=O)C(C)(c1ccccc1)c1ccccc1 | inactive |

| SMILES | Potency |
| --- | --- |
| CC(C)C(Br)C(=O)NC(N)=O (stereo not drawn) | inactive |
| OC(c1ccccc1)(c1ccccc1)C1CCNCC1 | inactive |
| COc1ccc(CN2CCNCC2)c(OC)c1OC | inactive |
| CNC(C)Cc1ccc2c(c1)OCO2 (stereo not drawn) | inactive |
| C=CCN1CC[C@]23CCCC[C@H]2[C@H]1Cc1ccc(O)cc13 | inactive |
| CN1C(=O)CN=C(c2ccccc2)c2cc([N+](=O)[O-])ccc21 | inactive |
| CC(Cc1ccccc1)NCCCCl (stereo not drawn) | inactive |
| CC(C)=C[C@@H]1[C@@H](C(=O)OCc2coc(Cc3ccccc3)c2)C1(C)C | inactive |
| CCCN(CCC)CCc1c[nH]c2ccccc12 | inactive |
| Cc1ccc(N=CN(C)C=Nc2ccc(C)cc2C)c(C)c1 | inactive |
| O=C(CBr)Nc1ccc(Cl)cc1C(=O)c1ccccc1F | inactive |
| CCCC(C)C1(CC)C(=O)N=C(S)NC1=O (stereo not drawn) | inactive |
| C[C@@H]1CC[C@H]2[C@@H](C)C(=O)O[C@@H]3O[C@@]4(C)CC[C@@H]1[C@]32OO4 | inactive |
| C[C@@H]1C[C@@H]([C@H](O)CC2CC(=O)NC(=O)C2)C(=O)[C@@H](C)C1 | inactive |
| Nc1ccc(N)cc1 | inactive |
| COc1ccc(OC)c(CC(C)N)c1 (stereo not drawn) | inactive |
| CCNc1nc(Cl)nc(NCC)n1 | inactive |
| CC(Cc1ccc2c(c1)OCO2)NO (stereo not drawn) | inactive |
| C[C@@H]1O[C@@H](O[C@@H]2C=C3CC[C@@H]4[C@H](CC[C@]5(C)[C@@H](c6ccc(=O)oc6)CC[C@]45O)[C@@]3(C)CC2)[C@H](O)[C@H](O)[C@H]1O | inactive |

Source: PubChem BioAssay (NCATS)
